High-throughput results from PubChem.
In the library only some 3.1% were active in any assay of this set; here they are far more common.
BoNT F protease = BoNT/F light chain protease inhibitors, primary screen, biochemical, flow cytometry, MLPCN library. AID 588497, 2011. Multiplex microsphere protease cleavage assay. Botulinum neurotoxin type F light chain protease (Clostridium botulinum). inhibition, % at 10 µM. hit rate 0.22% among 360,000; in the data active = inhibition above about 35%, passing the limit was not always enough; inconclusive = no clear call, values can overlap the other calls; also: plate controls were buffer without enzyme for full effect and enzyme alone for no effect
Autofluor counter = counter-screen for toxin protease inhibitors: compound fluorescence. hit rate 3.1% among 360,000. fluorescence intensity (no concentration beside the values). compound autofluorescence counterscreen, microsphere flow cytometry; hits give high values; in the data active = fluorescence intensity above about 16000; inconclusive = no clear call, values can overlap the other calls
BoNT A protease = BoNT/A light chain protease inhibitors, primary screen, biochemical, flow cytometry, MLPCN library | Botulinum neurotoxin type A light chain protease (Clostridium botulinum A str. ATCC 3502) | multiplex microsphere protease substrate cleavage | inhibition, % at 10 µM | hit rate 0.17% among 360,000; also: plate controls were buffer without enzyme for full effect and enzyme alone for no effect
PriA SSB inh = inhibitors of Klebsiella pneumoniae PriA binding to SSB C-terminal tail, primary screen, biochemical, AlphaScreen; AlphaScreen SSBct-PriA binding, biotinylated peptide; inhibition, % at 33 µM; hit rate 0.6% among 430,000; in the data active = inhibition mostly above about 37%, no sharp cut-off; inactive = mostly below about 20%;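 also: plate controls were negative control peptide for no effect and reference peptide for full effect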
Anthrax LF prot = Bacillus anthracis LF protease inhibitors, primary screen, biochemical, multiplex microsphere, MLPCN library | inhibition, % at 10 µM | multiplex microsphere protease cleavage assay | hit rate 0.12% among 360,000; also: plate controls were buffer without enzyme for full effect and enzyme alone for no effect
Target sequence (P15917 whole entry, looked up): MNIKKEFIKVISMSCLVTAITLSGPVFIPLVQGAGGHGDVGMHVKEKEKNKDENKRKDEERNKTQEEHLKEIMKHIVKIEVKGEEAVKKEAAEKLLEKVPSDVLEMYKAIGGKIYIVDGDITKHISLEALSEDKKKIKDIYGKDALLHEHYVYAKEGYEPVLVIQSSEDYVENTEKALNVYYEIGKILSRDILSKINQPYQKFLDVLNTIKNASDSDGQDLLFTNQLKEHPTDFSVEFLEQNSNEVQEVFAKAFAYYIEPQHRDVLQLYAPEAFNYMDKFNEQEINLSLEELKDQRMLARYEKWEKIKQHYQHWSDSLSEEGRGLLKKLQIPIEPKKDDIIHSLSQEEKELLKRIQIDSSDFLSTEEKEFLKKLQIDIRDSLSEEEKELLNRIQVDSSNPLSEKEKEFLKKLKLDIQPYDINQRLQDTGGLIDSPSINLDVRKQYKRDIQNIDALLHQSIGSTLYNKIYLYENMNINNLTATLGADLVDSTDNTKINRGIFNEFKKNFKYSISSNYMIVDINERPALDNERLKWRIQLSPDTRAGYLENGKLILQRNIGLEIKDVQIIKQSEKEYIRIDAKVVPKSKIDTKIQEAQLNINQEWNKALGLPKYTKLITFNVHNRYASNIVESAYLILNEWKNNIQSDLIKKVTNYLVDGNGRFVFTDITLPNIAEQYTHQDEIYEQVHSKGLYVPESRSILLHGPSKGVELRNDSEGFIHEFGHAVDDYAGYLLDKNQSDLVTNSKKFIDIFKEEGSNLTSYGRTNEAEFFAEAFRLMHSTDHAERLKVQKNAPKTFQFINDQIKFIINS
An asterisk follows results filed as active; i = inactive; u = inconclusive; x = no result given. Rule as the data show it, unless noted: active = inhibition above about 30%; inconclusive = no clear call, values can overlap the other calls; inactive = below that.

SMILES | BoNT F protease | Autofluor counter | BoNT A protease | PriA SSB inh | Anthrax LF prot
NNc1nc2ccccc2[nH]c1=O | x | x | x | 38.0* | x
O=C1C(c2ccccc2)=C(N2CC2)c2ccccc21 | -0.6 | 2429 | 1.0 | 41.4* | -3.1
COc1cc(CO)ccc1Oc1nnnn1-c1ccc(C(N)=O)cc1 | 15.4 | 16480* | 10.3 | -11.9 | -8.1
Cc1c(Cl)cccc1N=c1c([N+](=O)[O-])nn(-c2ccccc2)n1O | -8.8 | 11211 | -0.8 | 3.8 | -2.1
CCOc1ccc(NS(=O)(=O)N2CCOCC2)cc1 | x | x | x | -3.0 | x
Cc1ccc2nc(-c3ccc(NC(=O)CC4CSc5ncc(C)c(=O)n54)cc3)sc2c1 (stereo not given) | x | x | x | -1.0 | x
CNC(=S)NNC(=O)c1cccn(Cc2cccc(Cl)c2)c1=O | -3.0 | 24235* | -1.6 | -3.3 | -0.2
Cc1ccc(-c2cc3c(SCC(=O)NC4CCCC4)nccn3n2)cc1 | x | x | x | 6.0 | x
CCc1nnc(-c2cc3ccccc3n2CC(=O)NCc2ccco2)o1 | x | x | x | -2.0 | x
Cc1cc(CNC(=O)C2CC=CCC2)c(C)o1 (stereo not given) | x | x | x | 19.0 | x
CCCCn1c(SCC(=O)NCc2ccccc2)nc2ccc(N3CCOCC3)cc2c1=O | 2.6 | 7586 | 1.3 | 1.1 | -2.6
O=S(=O)(NCCS(=O)(=O)N1CCN(c2ccc(F)cc2)CC1)c1ccc(Cl)cc1 | x | x | x | -14.0 | x
CC1CCCN(Cc2nc3c(c(=O)n(C)c(=O)n3C)n2CC(N)=O)C1 (stereo not given) | -4.5 | 16667* | -1.8 | -13.7 | -4.3
CCn1c(-c2nonc2NC(=O)c2ccccc2)nc2ccccc21 | 1.2 | 20786* | -0.5 | -7.0 | -1.4
O=C(Cn1cnc2c(cnn2-c2ccccc2Cl)c1=O)N1CCc2ccccc21 | 5.7 | 21755* | 3.4 | -5.7 | -0.8
CC1CC(=O)N(CC(=O)NCc2ccc3c(c2)OCO3)c2ccccc2S1 (stereo not given) | 8.7 | 10183 | 1.1 | -3.0 | -0.9
CCN1CCN(c2nc3ncn(CC(=O)Nc4ccc(Br)cc4F)c(=O)c3s2)CC1 | x | x | x | 0.0 | x
Cc1ccc2c(c1)N(Cc1ccccn1)C(=O)C(C)O2 (stereo not given) | -4.6 | 24586* | -3.7 | -0.7 | -1.5
S=C(NN=C(c1ccccc1)c1ccccn1)N(Cc1ccccn1)Cc1ccccn1 | 42.5* | 3806 | 51.4* | 74.4* | 43.0*
O=C(Cc1cccs1)N1CCN(C(=O)C2CCCO2)CC1 (stereo not given) | -16.0 | 11286 | -0.5 | -11.9 | 0.4
COc1ccc(OCC(=O)Nc2cccc(OC)c2)cc1 | -4.4 | 17719* | -2.9 | -8.0 | -5.0
COC(=O)COc1cccc(NC(=O)c2ccccc2)c1 | -2.2 | 24578* | u | -15.0 | -10.2
Nc1nnc(CC(=O)N/N=C/c2ccc(-c3ccc(F)cc3)o2)s1 | 38.3* | 4152 | 3.5 | i | u
O=C(COC(=O)c1ccc2ccccc2n1)c1ccc(F)cc1 | 0.6 | 4170 | 0.7 | -9.8 | 0.3
COCCCNC(=O)Cn1c(N2CCN(c3ccccc3)CC2)nc2ccccc2c1=O | x | x | x | 0.0 | x
SMILES | BoNT F protease | Autofluor counter | BoNT A protease | PriA SSB inh | Anthrax LF prot
COc1cccc(-n2nnc3c(=O)n(Cc4ccc(C)cc4)cnc32)c1 | 1.3 | 10755 | 0.3 | -9.7 | -3.7
c1ccc(-c2sc3ccccc3c2-c2ccc(OCCN3CCOCC3)cc2)cc1 | -7.2 | 4157 | -0.1 | 11.2 | -5.3
Cc1ccc(C2(C(F)(F)F)NC(=O)N3CCN=C3S2)cc1 (stereo not given) | 2.8 | 21208* | u | -4.0 | -2.7
CC12CC3CC(C)(C1)CC(C(=O)Nc1nn[nH]n1)(C3)C2 | 2.5 | 19766* | u | 1.8 | -0.1
COc1ccc(-c2nc3c(c(N4CCN(Cc5ccc6c(c5)OCO6)CC4)n2)Cc2cccc(OC)c2O3)cc1 | x | x | x | 12.0 | x
CCOC(=O)c1nn(-c2ccc(Cl)cc2)c2nc(CC)c(C#N)c(=O)n12 | -0.2 | 16274* | 1.2 | 0.4 | -1.5
COc1ccc(Cl)cc1NC(=O)CN(C)C(=O)c1ccc(OCc2ccccc2)c(OC)c1 | 1.8 | 6893 | -3.5 | 0.7 | -0.5
CC(C)OC(=O)CC1C(=O)NCCN1C(=S)NC(=O)c1ccco1 (stereo not given) | x | x | x | -10.0 | x
Cc1ccccc1NC(=O)c1ccc(CSc2ncccn2)cc1 | -0.2 | 16598* | -0.4 | -9.0 | -2.0
Fc1ccccc1CSc1ncnc2c1oc1ccccc12 | 7.5 | 19470* | 3.3 | -13.7 | -1.0
Cc1cc(-c2nc(C3CC(=O)N(Cc4ccc(F)cc4)C3)no2)n[nH]1 (stereo not given) | x | x | x | 5.0 | x
Cc1ccc(CCN2CC(C(=O)NCCCOC(C)C)CC2=O)cc1 (stereo not given) | 3.8 | 21642* | 3.3 | -12.4 | -3.3
COC(=O)N1CCc2c(sc(NC(=O)c3ccc(F)cc3)c2C(N)=O)C1 | x | x | x | -13.0 | x
Cc1ccc(-c2csc3ncnc(SCC(=O)c4ccc5c(c4)OCCO5)c23)cc1 | 15.6 | 19619* | u | 0.0 | 1.2
Cc1ccc(C(=O)CSc2nnc(-c3ccccc3)n2-c2ccccc2)o1 | 1.4 | 20254* | u | -9.8 | -0.4
CCc1ccccc1NC(=O)c1ccc(=O)n(Cc2ccc(F)cc2)n1 | x | x | x | 2.0 | x
O=C(CCn1cnc2c([nH]c3ccccc32)c1=O)N1CCN(c2ccccc2)CC1 | x | x | x | -3.0 | x
CCOP(=O)(c1ccc(N(C)C)cc1)C(O)c1ccccc1OC (stereo not given) | 5.3 | 18542* | u | -15.0 | -12.3
CC1CCc2c(sc(NC(=O)CC(=O)Nc3sc4c(c3C#N)CCC(C)C4)c2C#N)C1 (stereo not given) | x | x | x | -24.0 | x
NS(=O)(=O)c1ccc(NC(=O)CSc2ccc(F)cc2)cc1 | x | x | x | -8.0 | x
C=CCn1c(SCC(=O)c2ccc(F)cc2)nnc1-c1nnc(SCC(=O)c2ccc(F)cc2)n1CC=C | x | x | x | -10.0 | x
O=C(COC(=O)c1ccccc1C(=O)c1ccc(Cl)c([N+](=O)[O-])c1)NC1CCCCCC1 | -1.4 | 23481* | -0.6 | -4.8 | 0.0
CN(C)S(=O)(=O)NCCn1nc(C(F)(F)F)n(C)c1=O | x | x | x | 11.0 | x
Cc1sc2nc(SCC(=O)c3cccs3)n(Cc3ccco3)c(=O)c2c1C | -0.9 | 22489* | -0.2 | 2.0 | 0.4
C=CCn1c(-c2ccccc2)csc1=Nc1ccccc1C(=O)OCC | x | x | x | 32.0 | x
SMILES | BoNT F protease | Autofluor counter | BoNT A protease | PriA SSB inh | Anthrax LF prot
Cc1sc(NC(=O)c2ccco2)c(C(c2ccncc2)N2CCOCC2)c1C (stereo not given) | 1.9 | 18732* | 3.4 | -6.2 | -1.6
S=c1[nH]cc(-c2ccccc2)n1Cc1ccco1 | x | x | x | 18.0 | x
Cc1csc(C(=O)N2CC(Oc3nccs3)C2)c1 | x | x | x | -5.0 | x
CCOC(=O)C1=C(Cn2cnc3ccccc32)NC(=O)NC1c1ccc(Cl)cc1 (stereo not given) | -9.0 | 9511 | -0.1 | 5.4 | -0.9
O=C(Nc1ccc(SC(F)F)cc1)c1ccc(Cl)c([N+](=O)[O-])c1 | x | x | x | 10.0 | x
CCOC(=O)c1c(NC(NC(=O)C(C)C)C(Cl)(Cl)Cl)sc2c1CCC2 (stereo not given) | 47.0* | 2881 | 4.1 | 1.6 | -4.1
S=C(Nc1ccccc1)Nc1ccc2nc(-c3ccccn3)c(-c3ccccn3)nc2c1 | x | x | x | 47.2 | x
COc1ccc(CNC(=O)c2cc(-c3ccccc3OC)on2)cc1 | -2.6 | 10809 | -0.3 | -13.5 | -0.5
